Laboratory results from PubChem BioAssay (NCI).
Compounds without any hit were thinned out: in the full panel of roughly 83,000, 20% have a hit.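 Cell lines were cultured in 96-well plates, exposed to a single compound concentration, and assessed for percent growth 48 hours later.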 Calls of active or inactive are those of the source. Rule for the calls: active = growth percent below 10; inactive = the rest.

Assays:
Test in all cases: NCI-60 one-dose screen, 48 h (100 = growth as untreated, 0 = no growth, -100 = all killed)
Conditions in all cases: 10 µM unless noted
DU-145 prostate = test system: DU-145 prostate
K-562 leukemia = test system: K-562 leukemia
MALME-3M melanoma = test system: MALME-3M melanoma
MDA-MB-231 breast = test system: MDA-MB-231 breast
RXF 393 renal = test system: RXF 393 renal
SF-268 CNS = test system: SF-268 CNS
SF-295 CNS = test system: SF-295 CNS
SF-539 CNS = test system: SF-539 CNS
UACC-257 melanoma = test system: UACC-257 melanoma
M14 melanoma = test system: M14 melanoma
HCT-15 colon = test system: HCT-15 colon
HT29 colon = test system: HT29 colon
SNB-75 CNS = test system: SNB-75 CNS
SNB-19 CNS = test system: SNB-19 CNS
U251 CNS = test system: U251 CNS
PC-3 prostate = test system: PC-3 prostate
SK-MEL-5 melanoma = test system: SK-MEL-5 melanoma
UACC-62 melanoma = test system: UACC-62 melanoma
LOX IMVI melanoma = test system: LOX IMVI melanoma
SK-MEL-28 melanoma = test system: SK-MEL-28 melanoma

Measured: growth

CCOC(=O)c1c(N)sc2cc(O)ccc12
inactive: DU-145 prostate 89.2% | K-562 leukemia 89.9% | MALME-3M melanoma 118% | MDA-MB-231 breast 106% | RXF 393 renal 115% | SF-268 CNS 105% | SF-295 CNS 96.3% | SF-539 CNS 106% | UACC-257 melanoma 115% | M14 melanoma 108% | HCT-15 colon 97.1% | HT29 colon 104% | SNB-75 CNS 86.7% | SNB-19 CNS 106% | U251 CNS 98.9% | PC-3 prostate 103% | SK-MEL-5 melanoma 104% | UACC-62 melanoma 92.3% | LOX IMVI melanoma 96.5% | SK-MEL-28 melanoma 92.7%

Oc1cccc(-c2nc(-c3n[nH]c(=S)n3-c3ccccc3)cc3c2[nH]c2ccccc23)c1
inactive: DU-145 prostate 27.7% | K-562 leukemia 11.1% | MALME-3M melanoma 44.4% | MDA-MB-231 breast 45.7% | SF-268 CNS 28.6% | UACC-257 melanoma 66.7% | M14 melanoma 24.6% | HCT-15 colon 20.3% | SNB-19 CNS 24.2% | U251 CNS 14% | PC-3 prostate 30% | UACC-62 melanoma 32% | SK-MEL-28 melanoma 31.4%
active: RXF 393 renal -15.7% | SF-295 CNS 3.87% | SF-539 CNS -15.2% | HT29 colon 6.61% | SNB-75 CNS -11.5% | SK-MEL-5 melanoma 9.76% | LOX IMVI melanoma 8.16%

Cn1cc(-c2ccc3occ(-c4cccc(-c5ccncc5)c4)c3n2)cn1
active: K-562 leukemia 8.55% | RXF 393 renal 4.67% | SF-295 CNS 1.64% | SF-539 CNS -23% | M14 melanoma 1.71% | HCT-15 colon 5.33% | HT29 colon 7.76% | SNB-75 CNS -12.8% | SK-MEL-5 melanoma -46.4% | UACC-62 melanoma -15.7%
inactive: DU-145 prostate 26.9% | MALME-3M melanoma 21.2% | MDA-MB-231 breast 35.4% | SF-268 CNS 28.5% | UACC-257 melanoma 40.9% | SNB-19 CNS 29.4% | U251 CNS 25.4% | PC-3 prostate 19.6% | LOX IMVI melanoma 14.9% | SK-MEL-28 melanoma 30.6%

CO[C@H]1/C=C/O[C@@]2(C)Oc3c(C)c(O)c4c(O)c(c5c(nc6cc(C)ccn65)c4c3C2=O)NC(=O)/C(C)=C\C=C\[C@H](C)[C@H](O)[C@@H](C)C(O)[C@@H](C)[C@H](OC(C)=O)[C@@H]1C (stereo not given in full)
inactive: DU-145 prostate 114% | K-562 leukemia 95.3% | MALME-3M melanoma 93.4% | MDA-MB-231 breast 104% | RXF 393 renal 111% | SF-268 CNS 102% | SF-295 CNS 102% | SF-539 CNS 105% | UACC-257 melanoma 106% | M14 melanoma 94.4% | HCT-15 colon 103% | HT29 colon 96.7% | SNB-75 CNS 86.4% | SNB-19 CNS 99.9% | U251 CNS 98.2% | PC-3 prostate 90.4% | SK-MEL-5 melanoma 103% | UACC-62 melanoma 98% | LOX IMVI melanoma 95.9% | SK-MEL-28 melanoma 104%

CCNc1nc(-c2ccc(Cl)c(OC)c2)c(-c2ccnc(NCCNS(=O)(=O)c3ccc(Cl)cc3)n2)s1
active: MDA-MB-231 breast 0.973% | HT29 colon 5.01% | PC-3 prostate 9.83%
inactive: DU-145 prostate 44.3% | K-562 leukemia 18.3% | MALME-3M melanoma 46.2% | RXF 393 renal 18.9% | SF-268 CNS 37% | SF-295 CNS 17.2% | SF-539 CNS 38.3% | UACC-257 melanoma 50.4% | M14 melanoma 29.7% | HCT-15 colon 16.7% | SNB-75 CNS 46.1% | SNB-19 CNS 34.2% | U251 CNS 17.3% | SK-MEL-5 melanoma 13.5% | UACC-62 melanoma 24.6% | LOX IMVI melanoma 13.9% | SK-MEL-28 melanoma 32.3%

O=C(/C=C/C12c3ccccc3C(c3ccccc31)C1C(=O)NC(=O)C12)c1cccs1 (stereo not given)
inactive: DU-145 prostate 13.5% | K-562 leukemia 16.8% | MALME-3M melanoma 75.6% | MDA-MB-231 breast 51.6% | RXF 393 renal 28.1% | SF-268 CNS 32.9% | SF-295 CNS 52.5% | SF-539 CNS 53.9% | UACC-257 melanoma 45.7% | M14 melanoma 48.2% | HCT-15 colon 26.3% | HT29 colon 22.6% | SNB-75 CNS 17.1% | SNB-19 CNS 39.2% | U251 CNS 15.8% | PC-3 prostate 33.6% | SK-MEL-5 melanoma 54.8% | UACC-62 melanoma 37.2% | LOX IMVI melanoma 28.6% | SK-MEL-28 melanoma 45.8%

Nc1ncc(-c2ccc3ncnc(N4CCc5ccc(Cl)cc54)c3c2)cn1
inactive: DU-145 prostate 10% | K-562 leukemia 10.5% | SF-268 CNS 11.2% | SNB-19 CNS 14.1%
active: MALME-3M melanoma -17.4% | MDA-MB-231 breast -3.01% | RXF 393 renal -29.4% | SF-295 CNS -7.57% | SF-539 CNS -68.8% | UACC-257 melanoma 8.1% | M14 melanoma 8.74% | HCT-15 colon 7.19% | HT29 colon 1.74% | SNB-75 CNS -11.6% | U251 CNS 9.31% | PC-3 prostate 8.82% | SK-MEL-5 melanoma -52.2% | UACC-62 melanoma -23.6% | LOX IMVI melanoma 1.27% | SK-MEL-28 melanoma -6.35%

COc1ccc(/C=C/C(=O)c2ccc(-n3cc(CN4CCN(c5cc6c(cc5F)c(=O)c(C(=O)O)cn6C5CC5)CC4)nn3)cc2)cc1
inactive: DU-145 prostate 83.2% | K-562 leukemia 42.6% | MALME-3M melanoma 66.2% | MDA-MB-231 breast 67.2% | RXF 393 renal 64.2% | SF-268 CNS 56% | SF-295 CNS 94.9% | SF-539 CNS 50.8% | UACC-257 melanoma 78.7% | M14 melanoma 59% | HCT-15 colon 80.6% | HT29 colon 29.6% | SNB-75 CNS 58.3% | SNB-19 CNS 67.7% | U251 CNS 41.4% | PC-3 prostate 56.3% | SK-MEL-5 melanoma 69% | UACC-62 melanoma 53.9% | LOX IMVI melanoma 27.9% | SK-MEL-28 melanoma 79.7%
